# Rows were chosen to be rich in hits. Some 5.5% of all compounds tested hit in one or more screens of this group.
# CtBP-E1A blk – qHTS Assay for Inhibitors of the CtBP/E1A Interaction; AID 651724, 2012; AlphaScreen GST-E1A/His-CtBP binding, 1536-well; hits give low values; 340,000 compounds, 0.49% hits; CtBP / adenovirus E1A interaction (AlphaScreen); activity change, % (concentration not given with the values); in the data active = activity change below about -65%; inconclusive = mostly about -30% to -63%; also: % is scaled to controls: 0 for no effect and ±100 for the full control effect
#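 GST-E1A and His-tagged CtBP (125 nM each as 5X stock) were preincubated with pin-transferred compound for 2 h at 37 °C in the dark, then glutathione donor and nickel acceptor beads were added for 1 h before AlphaScreen reading.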
# Six1-Eya2 blk – qHTS Assay for Inhibitors of the Six1/Eya2 Interaction; 360,000 compounds, 0.56% hits; AID 651725, 2012; Homeobox protein SIX1 (Homo sapiens) + Protein phosphatase EYA2 (Homo sapiens), …; AlphaScreen GST-Six1/His-Eya2 binding, biochemical; hits give low values; activity change, % (test concentration not listed); in the data active = activity change below about -65%; inconclusive = mostly about -30% to -63%; also: % is scaled to controls: 0 for no effect and ±100 for the full control effect
#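 GST-Six1 + His-Eya2 (5X stock: 250/500 nM); Tris pH 8.0, 300 mM NaCl, 0.05% BSA, 0.02% Tween 20; GSH donor/Ni acceptor beads; 1 h 37 °C dark; AlphaScreen readout.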
# MBNL1-CUG inh – qHTS Assay for Inhibitors of MBNL1-poly(CUG) RNA binding; Muscleblind-like protein 1 (Homo sapiens), Q9NR56; TR-FRET MBNL1-His/biotin-(CUG)12 binding, 665/545 ratio; Potency, µM (highest dose often 57.5 µM), inactives show at the highest dose activity change, negative = inhibition, actives largely listed as inhibitors; 280,000 compounds, 0.036% hits; AID 2675, 2010; active = well fitted inhibition curve with a large enough effect in the signal ratio, with a control signal flat, not every such curve was filed as active; inconclusive = small, poorly fitted or top-dose-only effect, or effect the other way, or a change in a side signal; inactive = no such curve, though single readings can be large or run the other way; the % refers to the signal ratio; also: potency is read from the fitted curve at half-maximal effect; % is scaled to controls: 0 for no effect and ±100 for the full control effect
#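 Compounds (final 92 nM to 58 uM) are added to His-tagged MBNL1 and biotin-(CUG)12, then terbium anti-His antibody and streptavidin-XL665 (5 nM final). After 60 min at room temperature, the 665/545 nm ratio is read.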
# RORgamma inh – qHTS for inhibitors of ROR gamma transcriptional activity; AID 2551, 2010; Drosophila S2 Gal4-RORgamma UAS-luciferase reporter, 20 h; Potency, µM (highest dose often 53.6 µM), for inactives: at the highest dose activity change, negative = inhibition, most hits filed as inhibitors; Nuclear receptor ROR-gamma (Mus musculus), P51450; 310,000 compounds, 5.4% hits; also: potency is read from the fitted curve at half-maximal effect; % is scaled to controls: 0 for no effect and ±100 for the full control effect; nearly all actives have a fitted effect of over 60% in size
# Target sequence (P51450 whole entry, looked up, the tested form may be a part): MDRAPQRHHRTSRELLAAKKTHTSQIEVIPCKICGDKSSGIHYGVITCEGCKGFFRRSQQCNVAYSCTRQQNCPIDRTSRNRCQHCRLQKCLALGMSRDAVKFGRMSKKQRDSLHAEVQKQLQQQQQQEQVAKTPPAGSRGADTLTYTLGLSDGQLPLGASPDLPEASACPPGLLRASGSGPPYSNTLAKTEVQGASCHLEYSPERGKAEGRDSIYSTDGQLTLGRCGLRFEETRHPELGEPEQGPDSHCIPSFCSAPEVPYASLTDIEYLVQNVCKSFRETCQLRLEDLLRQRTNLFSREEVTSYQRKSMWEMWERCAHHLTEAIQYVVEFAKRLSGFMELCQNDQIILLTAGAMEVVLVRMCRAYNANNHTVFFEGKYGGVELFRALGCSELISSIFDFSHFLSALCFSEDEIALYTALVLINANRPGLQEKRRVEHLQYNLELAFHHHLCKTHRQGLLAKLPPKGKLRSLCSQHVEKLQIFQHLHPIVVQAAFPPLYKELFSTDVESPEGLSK
#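 A Gal4/UAS one-hybrid system in insect cells: metallothionein-promoter Gal4–ROR gamma fusion plus Photinus luciferase reporter. Copper sulfate 700 uM final, 20 hr ambient incubation, luminescent detection after 10 min with reagent.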
# CBFb RUNX1 block – qHTS Assay for Compounds Blocking the Interaction Between CBF-beta and RUNX1 for the Treatment of Acute Myeloid Leukemia. Runt-related transcription factor 1 (Homo sapiens) + Core-binding factor subunit beta …. AID 1477, 2009. Potency, µM (titrated, usually from 59.8 µM), without a hit: at the highest dose activity, negative = inhibition, most hits filed as inhibitors. AlphaScreen CBFb-His/RUNX1-biotin binding, biochemical. 230,000 tested, under 10 active; also: % of control where 0% means no effect
#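 Read-out: AlphaScreen. Format: His-CBF-beta with biotinylated RUNX1 (30 nM each) preincubated 20 min, compound 15 min, Ni-chelate plus streptavidin beads 90 min; room temperature throughout.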
# Gal4-VP16 FLuc – VP16 counterscreen qHTS for inhibitors of ROR gamma transcriptional activity. Drosophila S2 Gal4-VP16 UAS-luciferase, luminescence, 20 h. Potency, µM (titrated, usually from 53.6 µM), without a hit: at the highest dose activity, negative = inhibition, usual class: inhibitors. 310,000 compounds, 3.5% hits;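 also: Gal4-VP16 expression switched on by copper sulfate through the metallothionein promoter; potency is read from the fitted curve at half-maximal effect; % is scaled to controls: 0 for no effect and ±100 for the full control effect; nearly all actives have a fitted effect of over 50% in size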
# The depositor's hits bear a star; u = inconclusive; x = no result shown; [ ] = dose if it differs, or a comment. Unless noted, calls follow the shape of the dose curve; as a rule, active = well fitted curve in the direction sought with a large enough effect; inconclusive = small, poorly fitted or top-dose-only effect, or another doubt; inactive = no such curve, though single readings can be large; an effect the other way counts as inactive or inconclusive.
SMILES,CtBP-E1A blk,Six1-Eya2 blk,MBNL1-CUG inh,RORgamma inh,CBFb RUNX1 block,Gal4-VP16 FLuc
CCC(=O)OC1(C(=O)CCl)[C@@H](C)C[C@H]2[C@@H]3CCC4=CC(=O)C=C[C@]4(C)[C@@]3(F)[C@@H](O)C[C@@]21C (some centres undefined),-1,8,x,x,x,x
COC(=O)c1ccc(NC(=S)N2CCN(Cc3cccc(C)c3)CC2)cc1,-9,-4,-18%,11µM*,-11%,u
O=C(N/N=C/c1c[nH]c2ccccc12)c1ccncc1,0,2,x,u,0%,u
O=C(CSc1nnc(-c2cccnc2)o1)c1cc2ccccc2oc1=O,-2,0,48%,u,-7%,4µM*
C#CCNC(=O)C1=C[C@@H](c2ccc(C#C)cc2)C[C@@H](OCc2ccc(CO)cc2)O1,4,-2,x,x,x,x
Cc1cc(C)n(-c2nc3ccccc3c(=O)n2OCC(N)=O)n1,-5,12,1%,6.3µM*,0%,20µM*
Cc1nonc1NC(=O)CSc1nc2ccccc2o1,-7,2,0%,8.9µM*,x,u
Cc1nnc(SC(C)C(=O)Nc2ccc(Cl)cn2)n1Cc1ccccc1 (centres undefined),77,-6,2%,9%,-2%,-1%
CN=c1scc(C)n1/N=C/c1ccc(O)cc1O,u,u,u,0.63µM*,-18%,1.3µM*
COc1cccc(/C=N\NC(=O)c2ccc(Cn3cc(Br)c([N+](=O)[O-])n3)o2)c1O,-74*,u,15%,3%,-6%,0.28µM*
C/C(=N\Nc1nnc(C)c(=O)[nH]1)C(=O)O,-87*,-89*,-15%,-40%,u,-6%
Cc1nc(C(F)(F)F)ccc1C(=O)N1CCC1(C)C(=O)NS(=O)(=O)c1cccc(Cl)c1 (centres undefined),5,4,x,x,x,x
CC(C)(C)C(=O)C(C(c1ccccc1)N1CCOCC1)N1CCOCC1 (centres undefined),-4,-5,x,x,x,x
COc1ccc(C(=O)CC(=O)C(=O)Nc2ccc(Cl)cc2)cc1,-7,2,5%,7.1µM*,x,13µM*
Cc1cccc(-n2cc(-c3ccc([N+](=O)[O-])cc3)[nH]c2=S)c1,10,3,9%,7.1µM*,1%,4µM*
C/C(=N\NC(=O)c1cc(C)[nH]n1)c1cccs1,-4,-2,21%,13µM*,3%,10µM*
CCOC(=O)C1CCN(C(=O)CCc2ccc(S(=O)(=O)NCC(C)C)cc2)CC1,x,0,0%,2%,x,5%
CCC1CCCCN1C(=S)NC1CCCCC1 (centres undefined),3,4,-2%,10µM*,0%,u
Cc1ccsc1/C=N/n1c(COc2ccccc2)n[nH]c1=S,2,-12,8%,6.3µM*,-9%,6.3µM*
CCCCCC(=O)NC(=S)Nc1ccc(Cl)cn1,x,14,-6%,7.1µM*,5%,7.9µM*
O=c1[nH]c2sc3c(c2c2nncn12)CCCC3,-83*,-79*,-8%,4%,-2%,-9%
CC1CCCCN1c1nc(-c2ccncc2)nc2ccccc12 (centres undefined),-5,-1,1%,11µM*,-1%,-19%
CCCNC(=O)CNC(=S)N(Cc1ccccc1F)C1CCCCC1,0,-2,-5%,u,-24%,-23%
Cc1cccc(NC(=S)N2CCC(c3nc4ccccc4o3)CC2)c1C,7,-3,-4%,10µM*,-6%,u
CCN(CC)CCCNc1cc2n(c(=O)n1)CCc1cc(OC)c(OC)cc1-2,-69*,-80*,6%,5%,8%,-2%
Cc1ccc(C(=O)CSc2nnnn2C(C)C)c(C)c1,9,9,0%,11µM*,12%,13µM*

# Compound activity (PubChem BioAssay)
